From PubChem BioAssay
Shown are actives, neighbours in structure and some others; about 0.5% of the full set was active somewhere.
AddAB inh: less growth of phage-infected E. coli with AddAB; 330,000 compounds, 0.29% hits; inhibition, % at 11.9 µM; E. coli expressing H. pylori AddAB, absorbance growth; AID 435030; in the data active means inhibition above about 12%;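 further: 0% = vehicle wells of infected cells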
E coli growth-1: reduces bacterial viability in AddAB counter-screen; E. coli V3065 growth, OD600 absorbance, 18 h; inhibition, % at 11.9 µM; 330,000 compounds, 0.27% hits; AID 449728;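 active means inhibition above the campaign's mean inhibition across all tested compounds plus 3 SD, cut at about 9.9% in these data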;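 further: uninfected addAB+ strain grown without phage in ampicillin broth; 0% = DMSO wells and 100% = ciprofloxacin 0.95 µg/ml wells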
phage Ecoli inh: E. coli growth loss with phage present; growth absorbance; inhibition, % at 11.9 µM; 360,000 compounds, 0.26% hits; in the data active means inhibition above about 11%
E coli growth-2: inhibitors of Escherichia coli growth | OD600, 23 h; active compounds read low | OD600 absorbance (test concentration not listed) | 330,000 compounds, 0.21% hits | AID 1053175;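 active means OD600 absorbance below the run mean of sample wells minus 3.6 SD, in any replicate, cut at about 0.56 in these data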
Tat transport: blocks Tat-dependent protein export in E. coli. E. coli MC4100 TorA-mCherry Tat export, fluorescence. inhibition, % at 10 µM. 340,000 compounds, 0.036% hits. AID 488895;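 active means mean replicate inhibition at least 50% and at least half of replicates individually reaching 50%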;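 further: exported cargo escapes ClpAP degradation while cytoplasmic cargo is degraded and loses fluorescence; 0% = median of neutral control wells and 100% = median of NaSCN control wells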
Active calls of the source: *; nt = not tested or not shown.

SMILES	AddAB inh	E coli growth-1	phage Ecoli inh	E coli growth-2	Tat transport
CCOC(=O)[C@]12CCC=C1N(Cc1ccc(Cl)cc1Cl)C(=O)[C@H](CC(=O)NCc1cccs1)C2	nt	nt	0	nt	nt
O=c1cnnc(NN=Cc2ccccn2)[nH]1	nt	nt	nt	0.43*	nt
O=C(Nc1ccc(Cc2ccncc2)cc1)c1ccc([N+](=O)[O-])o1	12	13*	9	0.58	-4
COC(=O)CCNS(=O)(=O)c1ccc2nsnc2c1	4	-3	3	0.72	6
O=C(NN=C/C=C/c1ccco1)/C(=C/c1ccccc1)NC(=O)c1ccccc1	nt	nt	nt	0.72	nt
Cc1cccc2cc(C#N)c(N3CCOCC3)nc12	3	-1	2	0.67	-3
C=CCNc1ncnc2c1[nH]c1ccccc12	2	3	6	0.5*	-10
O=C(O)c1cccc(NC(=S)NC(NC(=O)c2ccco2)C(Cl)(Cl)Cl)c1 (stereo not drawn)	1	-1	-1	0.69	-1
CC(c1ccccc1)N1CC(C(=O)O)CC1=O (stereo not drawn)	1	0	3	0.72	-2
COC(=O)c1c(NC(=S)NN2CCN(C)CC2)sc2c1CCC(C)C2 (stereo not drawn)	-3	-5	3	0.48*	14
O=C(CNS(=O)(=O)c1ccc(Br)s1)NCc1ccccc1	2	0	0	0.54*	-5
OCCOCCOCCn1c2ccccc2c2ccccc21	0	-2	0	0.69	0
Cc1cccc(NC(=S)NNC(=O)c2ccc(O)cc2O)c1C	3	3	5	0.71	-1
Cc1ccc(NC(=S)NCc2cccnc2)cc1	4	4	5	0.67	-4
CCOC(=O)Cc1csc(NC(=O)C2CCCN(S(=O)(=O)c3cnc[nH]3)C2)n1 (stereo not drawn)	24*	14*	2	0.73	8
N/C(=N\N=Cc1ccc(F)cc1)NN=Cc1ccc(F)cc1	nt	nt	nt	0.42*	nt
CCn1cc(C(=O)NCCC(=O)OC)c(=O)c2cc3c(cc21)OCO3	0	0	2	0.68	-1
CCCCCCCC[n+]1cccc2c3ccccc3ccc21	3	2	7	0.48*	9
Cc1nn(-c2ccccc2)c(N2CCCC2)c1/C=N/NC(=O)c1ccccc1O	3	2	-1	nt	2
O=C(Nc1ccncc1)Nc1ccc(F)c(Cl)c1	4	1	6	0.51*	-3
Cc1nnc(SCC2=C(C(=O)O)N3C(=O)C(NC(=O)Cn4nc(C(F)F)cc4C)C3SC2)s1 (stereo not drawn)	3	-1	4	0.49*	-7
CCCCCCCCCCCCCCCC[n+]1cccc2ccccc21	6	4	4	0.092*	5
S=C(NCCNCc1ccccc1)NC1CCCCC1	98*	98*	nt	nt	nt
Cc1ccc(C(C)C)c(OCc2nn(CC(=O)c3ccc(Cl)cc3)c3[n+]2CCCCC3)c1	3	3	4	0.071*	44
COc1ccc(CN2CCNC(=O)C2CC(=O)N(C)C2CCCCC2)cc1OC (stereo not drawn)	nt	nt	1	nt	nt
SMILES	AddAB inh	E coli growth-1	phage Ecoli inh	E coli growth-2	Tat transport
CCc1cccc2c(C(=O)COC(=O)c3ccccc3)c[nH]c12	2	1	3	0.09*	1
C=CCNc1ncnc2c1[nH]c1ccc(Cl)cc12	7	6	9	0.47*	-11
CCc1ccc2c(COC(=O)C3CC(=O)N(CCc4ccccc4)C3)cc(=O)oc2c1 (stereo not drawn)	nt	nt	2	0.68	63*
CCn1cc(C(=O)O)c(=O)c2cnc(N3CCNCC3)nc21	102*	103*	nt	nt	nt
Cc1ccc2ccc(C(Nc3ccccn3)c3ccccc3)c(O)c2n1 (stereo not drawn)	3	-3	8	0.8	-3
CCOc1ccc(C(O)(c2ccccc2OC)C(CN2CCCC2)c2ccccc2)cc1 (stereo not drawn)	4	0	3	0.68	-5
Oc1[nH]c2ccccc2c1N=Nc1ccccn1	nt	nt	1	nt	7
CCOc1ccc2oc(C(=O)O)c(C)c2c1	1	2	2	0.71	-8
NC(=NOC(=O)Nc1ccccc1)c1ncc([N+](=O)[O-])s1	nt	nt	nt	0.65	nt
CC(=O)c1cccc(N(CC(=O)NCCc2ccccc2)C(=O)c2csnn2)c1	4	0	0	0.53*	-6
O=[N+]([O-])c1ccc(/C=C/C2=NN(c3ccccc3)C(c3ccco3)C2)o1 (stereo not drawn)	nt	nt	20*	0.62	-10
CCC(=O)N1CCN(c2ccc(NC(=O)c3ccc([N+](=O)[O-])o3)cc2Cl)CC1	nt	nt	6	0.65	-3
OC(c1cc(-c2ccc(C(F)(F)F)cc2)nc(C(F)(F)F)c1)C1CCCCN1 (stereo not drawn)	3	6	7	0.49*	12
CCn1cc(C(=O)O)c(=O)c2cnc(N3CCN(C(=S)NC(=O)c4ccc(Br)cc4)CC3)nc21	3	1	nt	0.46*	nt
O=C(NOCc1ccccc1)OCc1ccccc1	nt	nt	3	0.68	1
CS(=O)(=O)c1ccc(C(O)C(CF)NC(=O)C(Cl)Cl)cc1 (stereo not drawn)	nt	nt	nt	0.06*	nt
COCCn1c(SCC(=O)NCc2ccc3c(c2)OCO3)nnc1-c1c[nH]c2ccccc12	1	1	93*	0.79	-1
O=C(NN=Cc1ccc(O)cc1)c1nc(-c2ccccc2)n(-c2ccccc2)n1	nt	nt	nt	0.72	nt
COC(=O)NN=Cc1ccc([N+](=O)[O-])o1	nt	nt	nt	0.051*	nt
CC(=O)OCC1=C(C(=O)O)N2C(=O)[C@@H](NC(=O)Cc3cccs3)[C@H]2SC1	3	-2	2	0.046*	0
O=C(NCC1CCCO1)c1ccc(S(=O)(=O)Nc2ccccc2F)cc1 (stereo not drawn)	3	-2	-2	0.71	-1
CCCOc1ccc(C(=O)NC(=S)N2CCN(c3ncc4c(=O)c(C(=O)O)cn(CC)c4n3)CC2)cc1	nt	nt	3	nt	nt
COc1ccc2[nH]c(CN3CCN(CCC(C)C)C(CCO)C3)c(C)c2c1 (stereo not drawn)	0	2	0	0.7	-6
O=C(NNC(=O)c1cccc2ccccc12)c1ccc(Cl)cc1Cl	nt	nt	2	0.7	6
O=C(/C=C/c1ccc([N+](=O)[O-])cc1)c1cccs1	0	2	3	0.7	-1
CN1CCN(C(c2ccccc2)c2ccccc2)CC1	0	-2	4	0.68	-10
Cc1cc(OCCCCn2ccnc2)cc(C)c1Cl	0	-1	4	0.5*	10
Cc1ccc(N2C(=O)C(Cl)=C(N3CCCCCC3)C2=O)cc1	2	-3	-1	0.67	-3
